The values that follow come from PubChem BioAssay (EPA / NIEHS).

Molecules are shown by their SMILES. Records with an inconclusive call do not appear. Calls of active or inactive are those of the source. How the source made its calls: active means hit-call score of the fitted dose curve at least 0.9, where 1 is the maximum; inconclusive means response in the unintended direction; inactive means score below 0.9.

Read-out in the assay: glucuronosyltransferase (UGT1A1), UGT1A1 (gene 54658)
The assay can be described thus: CLD_UGT1A1_48hr: CellzDirect (CLD) Gene Expression Assay for glucuronosyltransferase (UGT1A1) at 48 hours (AID 2283709).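 Further: actives increase expression relative to DMSO so potency refers to induction.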 The method, then:
CLD_48hr is a cell-based, multiplexed-readout assay that uses hepatocyte, a human liver primary cell, with measurements taken at 48 hours after chemical dosing in a 96-well plate.CLD_UGT1A1_48hr is one of 16 assay component(s) measured or calculated from the CLD_48hr assay. It is designed to make measurements of mRNA induction, a form of inducible reporter, as detected with chemiluminescence signals by Quantitative Nuclease Protection Assay (qNPA) technology.Data from the assay component CLD_UGT1A1_48hr was analyzed at the endpoint, CLD_UGT1A1_48hr, in the positive analysis fitting direction relative to DMSO as the negative control and baseline of activity. Using a type of inducible reporter, gain-of-signal activity can be used to understand changes in the reporter gene as they relate to the gene UGT1A1. Furthermore, this assay endpoint can be referred to as a primary readout. To generalize the intended target to other relatable targets, this assay endpoint is annotated to the transferase intended target family, where subfamily is glucuronosyltransferase.
Human hepatocyte cultures were treated daily for two consecutive days with fresh dosing solutions containing appropriate concentrations of the 320 ToxCast chemicals (chemical identities were blinded to CellzDirect and other ToxCast collaborators), vehicle control (0.2% DMSO), and positive control inducers as summarized in Table 1. Due to the large number of treatment groups and chemicals examined, the ToxCast chemicals were divided into two groups (spanning two independent cultures of hepatocytes from separate donor preparations (Hu778: ToxCast plates 1 and 2; Hu776: ToxCast plates 3 and 4). Each preparation of human hepatocyte cultures was treated with respective vehicle control, medium only control, set of six positive controls/reference chemicals for the five hepatic receptor pathways, and a subset of eight of the ToxCast chemicals (indoxacarb, pyrithiobac-sodium, norflurazon, cyhalofop-butyl, methomyl, thiram, acetochlor, and propiconazole). These replicate data, coupled with internal replicates designed within the blinded ToxCast chemical library, provided additional data to evaluate interindividual differences between hepatocyte preparations and their potential impact on chemical profiles.Cell morphology and integrity were evaluated using phase-contrast microscopy as an indicator of hepatocyte cell health (Tyson & Green, 1987). Cultures for each treatment group (i.e., media, vehicle [0.2% DMSO], positive control inducers [multiple concentrations], and the ToxCast chemicals [multiple concentrations]) were observed and cell morphology was assessed relative to vehicle control cultures at each harvest time point (0, 6, 24, or 48 h). […] Images were evaluated at the conclusion of the study to assess changes in cell integrity and account for the effects of chemical exposure on uncharacteristic changes in concentration-dependent gene expression profiles. The results from these determinations of apparent cytotoxicity were annotated (yes/no) alongside the corresponding qNPA data for reference.At the conclusion of each treatment period, hepatocyte cultures (96-well) were washed with 1 volume of HBSS, lysed by addition of 25 ul ArrayPlate lysis buffer (HTG, Tucson, AZ), and 70 ul/well of Denaturation Oil, denatured by incubation at 95C for 10 min, and frozen at approximately -70C until analysis by nuclease protection assay (qNPA) (Roberts et al., 2007). For qNPA analysis, cell lysates were thawed at 50C for approximately 30 min, qNPA probes were added, and samples were incubated at 95C for 10 min to begin the detection process by denaturing the target RNA, dissociating the duplexes and secondary structure hybridization. At the conclusion of the hybridization period, S1 nuclease reagent was added to each sample to digest all nonprotected nucleotides at 50C for 60-90 min. […]
Turning to `CC(C)(c1ccc(O)cc1)c1ccc(O)cc1`, the outcome was inactive.
Regarding `Oc1ccc(C(c2ccc(O)cc2)C(Cl)(Cl)Cl)cc1`, the compound was called inactive.
On the same count and under the same terms, the same measure for `CCCCCCC(C)OC(=O)COc1nc(F)c(Cl)c(N)c1Cl` (stereo not given): “inactive”; for `CCC(O)=C1C(=O)CC(C(=O)O)CC1=O` (stereo not given): “inactive”; for `CN(C)C(=O)Nc1ccc(Cl)c(Cl)c1`: “inactive”.
Same read-out and setting: the same measure for `O=C(Nc1ccc([N+](=O)[O-])cc1Cl)c1cc(Cl)ccc1O`: “inactive”; for `COC(=O)c1cccc(C)c1S(=O)(=O)NC(=O)Nc1nc(OCC(F)(F)F)nc(N(C)C)n1`: “inactive”.
The same measure, in the same setting: the same measure for `c1ccc2[nH]c(-c3cscn3)nc2c1`: “inactive”; for `C=CCOC(Cn1ccnc1)c1ccc(Cl)cc1Cl` (stereo not given): “inactive”; for `CCOC(=O)C(C)Oc1ccc(Oc2cnc3cc(Cl)ccc3n2)cc1` (stereo not given): “inactive”.
Take `CCC(C)OC(=O)N1CCCCC1CCO` (stereo not given): the compound was classed as inactive.
For `COCCO`, the result was inactive.
The same measure, in the same setting: the same measure for `CCCCC(CC)CN1C(=O)C2C3C=CC(C3)C2C1=O` (stereo not given): “inactive”; for `CCN(Cc1c(F)cccc1Cl)c1c([N+](=O)[O-])cc(C(F)(F)F)cc1[N+](=O)[O-]`: “inactive”.
Regarding `CCOC(=O)NCCOc1ccc(Oc2ccccc2)cc1`, the AC50 (commonly the midpoint of the concentration-response curve, whichever way the signal moves) is 20 µM (active).
For the compound `CCOC(=O)[C@H](C)Oc1ccc(Oc2nc3ccc(Cl)cc3o2)cc1`, the compound was called inactive.
As to `CCOC(=O)C(C)Oc1ccc(Oc2nc3ccc(Cl)cc3o2)cc1` (stereo not given), the outcome was inactive.
On the same count and under the same terms, then `CCCOC(=O)c1ccc(C(=O)OCCC)nc1`, with “inactive”.
For `CCCCOCCOCCOCc1cc2c(cc1CCC)OCO2`, the AC50 is 2.22 µM (active).
Still for that read-out and setting: then `COC(=O)CSc1cc(N=c2sc(=O)n3n2CCCC3)c(F)cc1Cl`, with 5.72 µM (active).
Take `COc1nc(C)nc(NC(=O)NS(=O)(=O)c2ccccc2OCCCl)n1`: the compound was called inactive.
Still for that read-out and setting: then `OB(O)O`, with “inactive”; and `COC(=O)c1ccc(CNS(C)(=O)=O)cc1S(=O)(=O)NC(=O)Nc1nc(OC)cc(OC)n1`, with “inactive”.
As for `CCN(CC)C(=O)c1cccc(C)c1`, the compound was classed as inactive.
Same read-out and setting: the same measure for `CC(C)(C)[C@@H](O)[C@@H](Cc1ccc(Cl)cc1)n1cncn1`: “inactive”.
Consider `CC1(C)C(C=C(Cl)Cl)C1C(=O)OCc1cccc(Oc2ccccc2)c1` (stereo not given), for which the AC50 is 3.97 µM (active).
Regarding `CCSC(=O)N(CC(C)C)CC(C)C`, the result was inactive.
`COc1c(Cl)ccc(Cl)c1C(=O)O`: the outcome was inactive.
As for `CCCCOC(=O)[C@@H](C)Oc1ccc(Oc2ccc(C(F)(F)F)cn2)cc1`, the outcome was inactive.
Regarding `C#CCOC(=O)[C@@H](C)Oc1ccc(Oc2ncc(Cl)cc2F)cc1`, the compound was classed as inactive.
On the same count and under the same terms, then `CCOC(=O)COc1cc(-n2ncc(C(F)(F)F)c(C)c2=O)c(F)cc1Cl`, with “inactive”.
Regarding `CSC(=O)c1cccc2nnsc12`, the result was inactive.
Still for that read-out and setting: the same measure for `COC(=O)c1ccccc1S(=O)(=O)NC(=O)Nc1nc(OC(F)F)cc(OC(F)F)n1`: “inactive”.
Still for that read-out and setting: the same measure for `CCCN(CCC)C(=O)SCC`: “inactive”; for `O=C(O)C1(C(=O)Nc2ccc(Cl)cc2Cl)CC1`: “inactive”; for `CCCCC(CC)COC(=O)c1ccccc1C(=O)O` (stereo not given): “inactive”.
For the compound `CCCN(CCC)c1c([N+](=O)[O-])cc(C(F)(F)F)c(N)c1[N+](=O)[O-]`, the AC50 was 3.96 µM (active).
For `CCCCCOC(=O)COc1cc(N2C(=O)C3=C(CCCC3)C2=O)c(F)cc1Cl`, the outcome was inactive.
Same read-out and setting: the same measure for `COC(=O)c1c(Cl)nn(C)c1S(=O)(=O)NC(=O)Nc1nc(OC)cc(OC)n1`: “inactive”; for `COC(=O)c1ccccc1C(=O)O`: “inactive”.
